Assays:
Conditions in all cases: concentration: 1 μM, replicates: in singlicate; n = 1
CDK2 = system: CDK2
CDK3 = system: CDK3
CDK4-cyclinD1 = system: CDK4-cyclinD1
CDK4-cyclinD3 = system: CDK4-cyclinD3
CDK4 = system: CDK4
CDK5 = system: CDK5
CDK7 = system: CDK7
CDK8 = system: CDK8
CDK9 = system: CDK9
CDKL1 = system: CDKL1
CDKL2 = system: CDKL2
CDKL3 = system: CDKL3
CDKL5 = system: CDKL5
CHEK1 = system: CHEK1
CHEK2 = system: CHEK2
CIT = system: CIT
CLK1 = system: CLK1
CLK2 = system: CLK2
CLK3 = system: CLK3
CLK4 = system: CLK4
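Note: KINOMEscan kinase panel screen.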

Structure (SMILES) | %Inh (CDK2) [%] | %Inh (CDK3) [%] | %Inh (CDK4-cyclinD1) [%] | %Inh (CDK4-cyclinD3) [%] | %Inh (CDK4) [%] | %Inh (CDK5) [%] | %Inh (CDK7) [%] | %Inh (CDK8) [%] | %Inh (CDK9) [%] | %Inh (CDKL1) [%] | %Inh (CDKL2) [%] | %Inh (CDKL3) [%] | %Inh (CDKL5) [%] | %Inh (CHEK1) [%] | %Inh (CHEK2) [%] | %Inh (CIT) [%] | %Inh (CLK1) [%] | %Inh (CLK2) [%] | %Inh (CLK3) [%] | %Inh (CLK4) [%]
Cl.Cn1ccc(-c2cccc(Nc3ccnc4cc(-c5nccs5)ccc34)c2)n1 [GW525701] | 0 | 6 | 47 | 0 | 36 | 0 | 0 | 7 | 0 | 0 | 61 | 0 | 0 | 24 | 0 | 3 | 1 | 0 | 0 | 37
Nc1nc(-c2cccnc2)c(-c2ccnc3ccccc23)s1 [GW684083] | 0 | 11 | 16 | 0 | 41 | 0 | 0 | 46 | 0 | 13 | 20 | 0 | 0 | 0 | 11 | 45 | 14 | 0 | 100 | 38
Cn1ccc2ncnc(Oc3ccc(NC(=O)Nc4cccnc4)c(Cl)c3)c21 | 0 | 0 | 0 | 0 | 0 | 4 | 7 | 0 | 2 | 8 | 3 | 13 | 14 | 0 | 9 | 5 | 0 | 5 | 4 | 32
C[C@H]1CC[C@@H](C(=O)Nc2ccccc2)CN1c1cc(-c2ccc3c(N)n[nH]c3c2)nc(N)n1 [GSK2283293] | 0 | 0 | 0 | 0 | 0 | 0 | 0 | 14 | 0 | 22 | 17 | 0 | 0 | 0 | 0 | 32 | 18 | 0 | 0 | 21
O=C(Nc1ccccc1F)NC1CCN(c2ccnc(Nc3ccc(F)cc3)n2)C1 (centres unmarked) [GSK1379722] | 0 | 16 | 0 | 2 | 31 | 0 | 0 | 22 | 0 | 18 | 30 | 0 | 0 | 8 | 0 | 2 | 21 | 0 | 24 | 17
FC(F)(F)c1cc(Nc2nccc(-c3c(-c4ccc(Cl)cc4)nn4ncccc34)n2)ccc1Cl [GW829351] | 0 | 34 | 0 | 0 | 0 | 0 | 0 | 58 | 0 | 0 | 28 | 0 | 0 | 0 | 4 | 17 | 0 | 22 | 0 | 0
Cc1ccc(O)cc1Nc1cc(C(F)(F)F)nc2ccc(-c3ccncc3)cc12 [GW630823] | 5 | 0 | 0 | 0 | 0 | 0 | 0 | 0 | 5 | 20 | 0 | 0 | 0 | 34 | 0 | 0 | 40 | 16 | 0 | 20
N#Cc1ccc(Oc2ccc(Nc3ncnc4cc[nH]c34)cc2Cl)cc1 | 6 | 2 | 11 | 6 | 0 | 0 | 27 | 13 | 17 | 27 | 15 | 3 | 14 | 4 | 19 | 22 | 25 | 19 | 3 | 21
Cl.c1ccc(Cn2ncc3cc(Nc4ncnc5ccccc45)ccc32)cc1 [GW273749] | 7 | 0 | 0 | 11 | 15 | 0 | 1 | 0 | 0 | 0 | 8 | 0 | 3 | 0 | 30 | 26 | 42 | 6 | 0 | 4
FC(F)(F)c1ccc(-c2nn3ncccc3c2-c2ccnc(Nc3cccc(C(F)(F)F)c3)n2)cc1 [GW828205] | 1 | 0 | 2 | 0 | 0 | 0 | 0 | 32 | 0 | 55 | 0 | 0 | 0 | 0 | 0 | 16 | 4 | 0 | 0 | 0
